Test results published in PubChem BioAssay (NCI).
The panel holds about 83,000 compounds, 20% with a hit somewhere; the sample as a whole holds those more often.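 Percent growth is the endpoint: 0 to 100 indicates growth inhibition (40 means 60% inhibition), 0 means no net growth, and negative values indicate cell death.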 A number with no mark means an inactive call. Calls of active or inactive are those of the source. How the source made its calls: active means growth percent below 10; inactive means the rest.

System: HL-60(TB) leukemia
Test: NCI-60 one-dose screen, 48 h (100 = growth as untreated, 0 = no growth, -100 = all killed)
Conditions: 10 µM unless noted

| Compound | growth |
| --- | --- |
| CC(=O)c1ccc(NC(=O)CSc2nnc(-c3cc(-c4ccc(C)cc4)nc4ccccc34)o2)cc1 | 80.6% |
| C=CC(C)(C)n1cc(C2=C(O)C(=O)C(c3cn(C(C)(C)C=C)c4ccccc34)=C(O)C2=O)c2ccccc21 | 69.4% |
| O=C(COc1cccc(/C=C2\COc3ccccc3C2=O)c1)c1ccccc1 | 40.3% |
| O=C(Nc1ccccc1)Nc1ccc(Nc2ncnc3sc4c(c23)CCCC4)cc1 | 97% |
| CCCC/C=C/[C@@H]1C[C@H]1CCO | 111% |
| COC(=O)C(C(=O)OC)C(Br)C(Br)C(Br)c1ccccc1 (configuration not stated) | 20.9% |
| COc1cc(/C=C/C(=O)c2c(-c3ccc(F)cc3)nc3sc(C)nn23)cc(OC)c1OC | 12% |
| CC(C)(O)CCl | 120% |
| CCN1CCN(c2ccc(NC(=O)Nc3nc4ccc(-c5ccccc5OC)cc4s3)cc2)CC1 | -74.1% (active) |
| COC1/C=C\OC2(C)Oc3c(C)c(O)c4c(O)c(c(CN(C)CCO)c(O)c4c3C2=O)NC(=O)/C(C)=C\C=C/C(C)C(O)C(C)C(O)C(C)C(OC(C)=O)C1C (configuration not stated) | 114% |
| Cn1cc(-c2csc(-c3ccccc3)n2)c2cccnc21 | 3.19% [100 µM] (active) |
| COc1cc(Nc2nc(NCCN)nc3cc[nH]c(=O)c23)cc(OC)c1 | 71.8% |
| CC(=O)n1c(-c2ccc(Cl)cc2)nc2c(c1=O)C(c1ccc(Cl)cc1)c1sc3c(Cl)cccc3c1O2 (configuration not stated) | -15.4% (active) |
| COc1cc(NC(C)CCCNC(=O)CCC(=O)NCCCNCCCCCCCCCCNCCCNC(=O)CCC(=O)NCCCC(C)Nc2cc(OC)cc3cccnc23)c2ncccc2c1 (configuration not stated) | 58.2% [8 µM] |
| CCn1cc(CNc2ccc(C(=O)Nc3ccc4ccccc4c3)cc2)c(C)n1 | 79.8% |
| COc1cc(OC)c(C(=O)/C=C/c2cccc(C(F)(F)F)c2)c(OC)c1 | -26.6% (active) |
| CCNCCNc1c(C)c(-c2ccc(C(F)(F)F)cc2)c(C#N)c2nc3ccccc3n12 | 74% |
